“And” between values parts separate entries of the source, which are not always exact repeats. Equal values may be shown once. Inconclusive results are not listed. The source made the active and inactive calls. Unless noted, calls come from the whole dose curve; as a rule, active = well fitted curve in the direction sought with a large enough effect; inconclusive = small, poorly fitted or top-dose-only effect, or another doubt; inactive = no such curve, though single readings can be large; an effect the other way counts as inactive or inconclusive.
Columns and labels:
[1] = S16 Schwann cell viability assay (CellTiter-Glo assay) (AID 624031); note: nearly all actives have a fitted effect of over 70% in size; note: potency is the fitted concentration of half-maximal effect
How it was run: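 Native S16 rat Schwann cells in DMEM/10% FBS without phenol red were incubated overnight, then exposed to compounds for 24 h at 37 °C/5% CO2. Viability was read as ATP luminescence (CellTiter-Glo), normalized to no-cell wells and DMSO (0%).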

[2] = S16 Schwann cell PMP22 intronic element firefly luciferase assay (AID 624032); note: nearly all actives have a fitted effect of over 30% in size; note: potency is the fitted concentration of half-maximal effect
How it was run: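 Rat S16 Schwann cells stably carrying a PMP22 intronic element-driven Fluc reporter were seeded overnight, then exposed to compounds for 24 h at 37 °C. Luminescence was normalized to PTC124 (positive control) and DMSO (0% activity).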

[3] = S16 Schwann cell PMP22 intronic element beta-lactamase assay (AID 624044; calls by dose curve; note: nearly all actives have a fitted effect of over 15% in size; note: potency is the fitted concentration of half-maximal effect)
How it was run: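 Beta-lactamase reporter under a PMP22 intronic regulatory element in stable S16 rat Schwann cells; 24 h compound exposure. 460 nm blue signal normalized between DMSO (0%) and potassium clavulanate, with 535 nm FRET tracking viability; curves classed by r2 and response.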

[4] = qHTS assay for small molecule activators of the p53 signaling pathway (AID 651743; active = well fitted activation curve with a large enough effect in the signal ratio, not every such curve was filed as active; the % refers to the signal ratio; note: % of control where 0% means no effect); conditions: HCT-116 p53RE-bla, beta-lactamase FRET ratio, 16 h; activation: stronger effect = higher value
How it was run: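 Agonist-mode quantitative HTS in HCT-116 cells carrying a p53-response-element beta-lactamase reporter; 16 h compound treatment at 37 C, then FRET substrate loading for 2 h at room temperature and fluorescence read.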

[5] = qHTS assay for small molecule agonists of the antioxidant response element (ARE) signaling pathway (AID 651741; active = well fitted activation curve with a large enough effect in the signal ratio; the % refers to the signal ratio; note: potency is the fitted concentration of half-maximal effect)
How it was run: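 Reporter: beta-lactamase under ARE, stably in HepG2. Exposure: 16 h, 37 C, compounds delivered in DMSO by pin tool after 5 h cell preincubation. Readout: FRET substrate fluorescence after 2 h at RT.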

[6] = qHTS assay for small molecule disruptors of the mitochondrial membrane potential - 1 hr assay (AID 651754; calls by dose curve; note: % is set by controls: 0 for no effect and ±100 for the full control effect; nearly all actives have a fitted effect of over 35% in size)
How it was run: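 Mitochondrial potential in living HepG2 cells after 1 hr compound treatment at 37C was read with Mito-MPS dye added for a further 30 min. Red aggregate and green monomer fluorescence were measured; loss of potential leaves dye as cytoplasmic monomers.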

[7] = qHTS assay for small molecule disruptors of the mitochondrial membrane potential - 5 hr assay (AID 651755; calls by dose curve; note: % is set by controls: 0 for no effect and ±100 for the full control effect; nearly all actives have a fitted effect of over 40% in size)
How it was run: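 Seed HepG2 overnight, add compound, incubate 5 hr at 37C and 5% CO2, stain 30 min with Mito-MPS, then measure monomer (490/535 nm) and aggregate (540/590 nm) fluorescence.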

[8] = biological target: Tumor necrosis factor (Homo sapiens) (UniProt P01375); assay: qHTS assay to identify small molecules that stimulate Tumor Necrosis Factor-alpha (TNF-alpha) secretion (AID 651757; active = well fitted curve in the direction sought with a large enough effect in the signal ratio; the % refers to the signal ratio; note: 0% is about no effect)
How it was run: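 Secreted TNF-alpha quantified by TR-FRET sandwich of two labeled anti-TNF-alpha antibodies, incubated 3 hr at room temperature. Preceded by 17 hr, 37 C compound treatment of THP-1 cells at 3000 cells/well.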

[9] = qHTS assay to identify small molecules that stimulate interleukin-8 (IL-8) secretion (AID 651758; active = well fitted activation curve with a large enough effect in the signal ratio; the % refers to the signal ratio; note: potency is the fitted concentration of half-maximal effect; for activation: 0% is about no effect)
How it was run: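 Quantitative HTS in THP-1 monocytic cells at 2000 cells per well, with 16 hrs compound incubation at 37 C. IL-8 in the medium was then quantified by HTRF immunoassay, read after 1-3 hrs at room temperature.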

[10] = biological target: Glutaminase kidney isoform, mitochondrial (Homo sapiens) (UniProt O94925); assay: qHTS for Inhibitors of Glutaminase (GLS): LOPAC Validation (AID 624146);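 note: glutamate product detected by oxidase and peroxidase coupled Amplex red fluorescence gain; % is set by controls: 0 for no effect and ±100 for the full control effect; nearly all actives have a fitted effect of over 60% in size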
How it was run: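 Coupled fluorescence readout: glutamate oxidase/HRP/Amplex Red detect glutamate formed by hKGA from L-glutamine (1 mM solution added). Buffer 45 mM KH2PO4 pH 8.2, 0.02% Tween-20; reads at t0 and 30 min RT.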

[11] = qHTS of Trypanosoma Brucei Inhibitors: LOPAC Validation (AID 624147); note: 0% is about no effect
How it was run: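 TbPYK + substrate in 50 mM TEA pH 7.2, 100 mM KCl, 10 mM MgCl2, 0.05% BSA, 0.01% Tween-20; cpd pinned; ADP 130 uM final; 45 min RT; Kinase-Glo Plus 10 min; luminescence endpoint.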

[12] = biological target: Glucagon-like peptide 1 receptor (Homo sapiens) (UniProt P43220); assay: qHTS of GLP-1 Receptor Agonists: LOPAC Validation (AID 624148);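 note: 0% is about no effect; higher luminescence signal means agonism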
How it was run: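 HEK293 cells stably co-expressing a cAMP-responsive luciferase reporter and a hypersensitive GLP-1R were plated 12 h at 37 °C and exposed to compounds for 4-6 hr at 37 °C, 5% CO2. Luminescence was read 12 min after adding detection reagent.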

[13] = qHTS of Nrf2 Activators: LOPAC Validation (AID 624149); note: 0% is about no effect
How it was run: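 Luciferase signal from ARE activation, read with Steady-Glo after 30 min at room temperature. Compounds were pin-transferred onto AREc32_Fluc cells (1000/well, OPTI-MEM/5% FBS, seeded overnight) and left 24 hr at 37 deg C.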

[14] = HTS Assay for Allosteric Antagonists of the Human D2 Dopamine Receptor: Hit Validation in HTRF (AID 624455);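 note: stable D1 dopamine receptor cell line scored for blocking the D1 response; % is set by controls: 0 for no effect and ±100 for the full control effect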
How it was run: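 Inhibition of the D1-mediated response was measured by HTRF. Cells used were a line stably expressing the D1 dopamine receptor.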

[15] = qHTS Assay for Identification of Small Molecule Antagonists for NFkB Signaling Pathway. (AID 624479; calls by dose curve;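 note: pathway stimulated with TNF alpha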; note: potency is the fitted concentration of half-maximal effect)
[16] = Cell Proliferation Assay against the HBL1 Cell Line (AID 651646); conditions: HBL1 DLBCL cells; at 46.1 µM (top of the series);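 note: cells exposed to compound for 48 h before reading; 100% = DMSO and 0% = 9.2 µM bortezomib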
How it was run: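 After a 48 h incubation of 500 HBL1 cells/well in phenol red-free RPMI plus 5% FBS, relative luciferase units from CellTiter-Glo gave percent activity against DMSO and 9.2 uM bortezomib (final) controls.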

[17] = Cell Proliferation Assay against the TMD8 Cell Line (Caspase readout at 8 hrs) (AID 651713); note: potency is the fitted concentration of half-maximal effect
How it was run: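 Apoptosis read-out: Caspase-Glo luminescence after 8 h compound exposure of TMD8 lymphoma cells at 37C, 5% CO2. Signals were normalized as percent activity between DMSO and bortezomib (9.2 uM final) controls.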

[18] = Cytotoxicity counterscreen for NFkB agonists and antagonists (AID 624476);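 note: cells exposed to compound for 48 hours; % is set by controls: 0 for no effect and ±100 for the full control effect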
[19] = qHTS Assay for Identification of Small Molecule Agonists for NFkB Signaling Pathway. (AID 624478); note: 0% is about no effect
How it was run: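 Compounds were added with 10 pM TNF alpha (EC50 level) to ME-180 NFkB-bla cells in low-serum Opti-MEM and incubated 5 hrs at 37 C. Beta-lactamase FRET read-out used 405 nm excitation and 460 and 530 nm emission.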

Sequence of Glucagon-like peptide 1 receptor (Homo sapiens) (P43220 whole entry, looked up): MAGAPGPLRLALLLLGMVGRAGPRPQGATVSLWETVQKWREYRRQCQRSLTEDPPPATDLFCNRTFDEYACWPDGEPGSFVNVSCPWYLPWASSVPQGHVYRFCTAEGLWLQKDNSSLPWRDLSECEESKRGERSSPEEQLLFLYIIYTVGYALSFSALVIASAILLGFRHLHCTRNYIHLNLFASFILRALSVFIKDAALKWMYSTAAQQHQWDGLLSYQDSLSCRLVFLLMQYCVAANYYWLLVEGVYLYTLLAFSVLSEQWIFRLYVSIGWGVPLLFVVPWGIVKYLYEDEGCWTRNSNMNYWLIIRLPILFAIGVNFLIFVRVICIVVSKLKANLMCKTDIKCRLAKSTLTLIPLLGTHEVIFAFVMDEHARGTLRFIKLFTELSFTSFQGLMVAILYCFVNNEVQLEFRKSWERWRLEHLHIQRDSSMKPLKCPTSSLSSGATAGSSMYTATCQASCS
Sequence of Glutaminase kidney isoform, mitochondrial (Homo sapiens) (O94925 whole entry, looked up, canonical isoform): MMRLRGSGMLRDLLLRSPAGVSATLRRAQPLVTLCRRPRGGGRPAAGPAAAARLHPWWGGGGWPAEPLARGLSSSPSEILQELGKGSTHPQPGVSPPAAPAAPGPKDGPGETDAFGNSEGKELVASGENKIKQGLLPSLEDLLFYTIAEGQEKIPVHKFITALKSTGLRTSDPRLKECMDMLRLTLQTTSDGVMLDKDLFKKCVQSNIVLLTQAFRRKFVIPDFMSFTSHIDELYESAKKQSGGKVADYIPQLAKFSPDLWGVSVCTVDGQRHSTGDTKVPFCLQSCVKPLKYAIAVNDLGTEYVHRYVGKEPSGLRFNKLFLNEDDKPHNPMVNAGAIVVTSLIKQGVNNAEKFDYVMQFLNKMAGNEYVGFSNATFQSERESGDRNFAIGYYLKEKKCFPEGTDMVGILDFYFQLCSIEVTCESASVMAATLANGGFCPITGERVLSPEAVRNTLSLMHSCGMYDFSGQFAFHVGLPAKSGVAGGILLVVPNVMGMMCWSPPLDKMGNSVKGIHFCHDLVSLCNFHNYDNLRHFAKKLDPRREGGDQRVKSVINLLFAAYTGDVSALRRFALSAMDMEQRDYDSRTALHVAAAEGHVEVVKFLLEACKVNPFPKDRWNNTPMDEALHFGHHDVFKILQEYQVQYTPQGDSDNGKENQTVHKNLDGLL
Sequence of Tumor necrosis factor (Homo sapiens) (P01375 whole entry, looked up): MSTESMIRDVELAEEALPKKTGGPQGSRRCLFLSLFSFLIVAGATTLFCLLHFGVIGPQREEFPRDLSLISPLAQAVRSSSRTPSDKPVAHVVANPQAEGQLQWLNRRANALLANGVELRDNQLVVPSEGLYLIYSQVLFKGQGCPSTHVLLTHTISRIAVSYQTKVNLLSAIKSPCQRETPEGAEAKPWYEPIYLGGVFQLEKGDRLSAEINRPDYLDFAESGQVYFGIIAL

CC(C)(C)CC(C)(C)c1ccc(O)cc1
inactive: Potency [1] | Potency [2] | Potency [3] | activation [4] 1.12%

C[C@]12C/C(=C/O)C(=O)C[C@@H]1CC[C@@H]1[C@@H]2CC[C@@]2(C)[C@H]1CC[C@]2(C)O
active: Potency [5] 6.86 µM and 7.5 µM
inactive: Potency [1] | Potency [3] | activation [4] 23.1% | Potency [6] | Potency [7] | outcome [8] | Potency [9]

NCC(CC(=O)O)c1ccc(Cl)cc1 (stereo unspecified)
inactive: Potency [1] | Potency [2] | Potency [10] | outcome [11] | outcome [12] | outcome [13] | Potency [14]

COc1cc2c(c(OC)c1OC)-c1ccc(OC)c(=O)cc1[C@@H](NC(C)=O)CC2
active: Potency [2] 0.102 µM | Potency [3] 0.0891 µM | Potency [5] 75 nM | Potency [9] 53.1 nM and 47.3 nM

Fc1ccc(C(OCCN2CCN(CCCc3ccccc3)CC2)c2ccc(F)cc2)cc1
active: Potency [1] 32.2 µM | Potency [2] 28.7 µM
inactive: outcome [11] | outcome [12] | outcome [13] | Potency [14]

CC(C)=CCOc1c2occc2cc2ccc(=O)oc12
inactive: outcome [11] | outcome [12] | outcome [13] | Potency [14]

CO[C@@H](C(=O)N1Cc2[nH]nc(NC(=O)c3ccc(N4CCN(C)CC4)cc3)c2C1)c1ccccc1
active: Potency [15] 11.9 µM | Potency [17] 16.6 µM
77.1%: viability, percent of control [16]

CCCCC/C=C\C/C=C\C/C=C\C/C=C\CCCC(=O)NC1CC1
inactive: Potency [18] | outcome [19] | Potency [17]
109%: viability, percent of control [16]

COc1ccc(C(=O)c2c(C)n(CCN3CCOCC3)c3ccccc23)cc1
active: Potency [17] 26.4 µM
50.4%: viability, percent of control [16]
inactive: Potency [3] | Potency [18] | outcome [19] | Potency [15]

— PubChem BioAssay (NCATS)
